From PubChem BioAssay AID1159580 (chemical genetic matrix, 2015)
Hit rate of the full screen: of about 5,500 compounds, about 2,000 (36%) were called active. Another 18% or so got no clear call; they are omitted. Rule as the data show it: active = normalized growth mostly below about 0.91 (no sharp cut-off); inconclusive = no clear call, values can overlap the other calls; inactive = mostly above about 0.92. Some of the results follow.

Test: chemical genetic growth profiling, strain panel (AID 1159580);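 also: tested at 20 µM; growth read once vehicle control cultures reached saturation at 30 °C; 1 = growth at the plate median or of vehicle wells; lower values mean less growth of the strain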
Details: S. cerevisiae deletion strains, growth OD

Measured: normalized growth

CC(C)N(C(=O)CCl)c1ccccc1
active: locus YDR392W, strain spt3, stronger effect = lower value 0.649 | locus YJL129C, strain trk1, stronger effect = lower value 1.23 [resistant]
inactive: locus YAL013W, strain DEP1, stronger effect = lower value 1.03 | locus YAL021C, strain ccr4, stronger effect = lower value 1.03 | locus YAL026C, strain drs2, stronger effect = lower value 1.04 | locus YAL030W, strain snc1, stronger effect = lower value 1.02 | locus YBL061C, strain skt5, stronger effect = lower value 1.01 | locus YBR009C, strain hhf1, stronger effect = lower value 0.949 | locus YBR021W, strain FUR4, stronger effect = lower value 1.07 | locus YBR023C, strain chs3, stronger effect = lower value 1.02 | locus YBR171W, strain sec66, stronger effect = lower value 1.01 | locus YBR229C, strain ROT2, stronger effect = lower value 1.02 | locus YBR231C, strain swc5, stronger effect = lower value 0.991 | locus YBR279W, strain paf1, stronger effect = lower value 0.993 | locus YCL011C, strain gbp2, stronger effect = lower value 1.01 | locus YCL016C, strain dcc1, stronger effect = lower value 1.01 | locus YCL029C, strain bik1, stronger effect = lower value 1.02 | locus YCL061C, strain MRC1, stronger effect = lower value 1.02 | locus YCL069W, strain vba3, stronger effect = lower value 1.01 | locus YCR088W, strain abp1, stronger effect = lower value 1.03 | locus YDL005C, strain med2, stronger effect = lower value 1.04 | locus YDL035C, strain GPR1, stronger effect = lower value 1.04 | locus YDL040C, strain nat1, stronger effect = lower value 1 | locus YDL074C, strain BRE1, stronger effect = lower value 1.05 | locus YDL101C, strain DUN1, stronger effect = lower value 1.02 | locus YDL134C, strain PPH21, stronger effect = lower value 1.02 | locus YDL185W, strain tfp1, stronger effect = lower value 1.02 | locus YDL192W, strain arf1, stronger effect = lower value 1.01 | locus YDR001C, strain nth1, stronger effect = lower value 1.01 | locus YDR069C, strain doa4, stronger effect = lower value 0.979 | locus YDR101C, strain arx1, stronger effect = lower value 1.02 | locus YDR137W, strain rgp1, stronger effect = lower value 1.08 | locus YDR150W, strain NUM1, stronger effect = lower value 1.03 | locus YDR159W, strain sac3, stronger effect = lower value 1.01 | locus YDR162C, strain NBP2, stronger effect = lower value 1.03 | locus YDR195W, strain ref2 0.917 | locus YDR297W, strain sur2, stronger effect = lower value 1.03 | locus YDR318W, strain mcm21, stronger effect = lower value 1.02 | locus YDR334W, strain swr1, stronger effect = lower value 1.01 | locus YDR335W, strain msn5, stronger effect = lower value 1.01 | locus YDR388W, stronger effect = lower value 1.02 | locus YDR502C, strain sam2, stronger effect = lower value 1.02 | locus YEL003W, strain gim4, stronger effect = lower value 1 | locus YEL037C, strain rad23, stronger effect = lower value 1.01 | locus YEL061C, strain CIN8 (second series), stronger effect = lower value 1.01 | locus YEL061C, strain CIN8, stronger effect = lower value 1.02 | locus YER015W, strain faa2, stronger effect = lower value 0.997 | locus YER016W, strain bim1, stronger effect = lower value 1.01 | locus YER110C, stronger effect = lower value 1.03 | locus YER111C, strain swi4, stronger effect = lower value 1.02 | locus YER155C, strain BEM2 (second series), stronger effect = lower value 1.01 | locus YER155C, strain BEM2, stronger effect = lower value 1.03 | locus YER167W, strain BCK2, stronger effect = lower value 1.03 | locus YFR010W, strain ubp6, stronger effect = lower value 0.985 | locus YGL078C, strain dbp3, stronger effect = lower value 1.03 | locus YGL086W, strain mad1, stronger effect = lower value 1.02 | locus YGL167C, strain pmr1, stronger effect = lower value 1.01 | locus YGL173C, strain kem1, stronger effect = lower value 1.03 | locus YGL227W, strain vid30, stronger effect = lower value 1.01 | locus YGL240W, strain doc1, stronger effect = lower value 0.977 | locus YGL248W, strain PDE1, stronger effect = lower value 1.04 | locus YGL253W, strain hxk2, stronger effect = lower value 0.941 | locus YGR078C, strain PAC10, stronger effect = lower value 1.02 | locus YGR135W, strain pre9, stronger effect = lower value 1.01 | locus YGR229C, strain SMI1, stronger effect = lower value 1.05 | locus YGR252W, strain gcn5, stronger effect = lower value 0.958 | locus YHR013C, strain ard1, stronger effect = lower value 0.881 | locus YHR027C, strain rpn1, stronger effect = lower value 1.01 | locus YHR030C, strain SLT2, stronger effect = lower value 1 | locus YHR079C, strain IRE1 (second series), stronger effect = lower value 1.02 | locus YHR094C, strain hxt1, stronger effect = lower value 1.01 | locus YHR129C, strain ARP1, stronger effect = lower value 1.04 | locus YHR142W, strain chs7, stronger effect = lower value 1.01 | locus YHR200W, strain rpn10, stronger effect = lower value 1.02 | locus YIL066C, strain RNR3, stronger effect = lower value 1.01 | locus YIL073C, strain SPO22, stronger effect = lower value 0.961 | locus YIL125W, strain kgd1, stronger effect = lower value 1.03 | locus YIR030C, strain dcg1, stronger effect = lower value 1.02 | locus YJL092W, strain hpr5, stronger effect = lower value 1.03 | locus YJL095W, strain BCK1 (second series), stronger effect = lower value 1.01 | locus YJL095W, strain BCK1, stronger effect = lower value 1.02 | locus YJL115W, strain asf1, stronger effect = lower value 1.03 | locus YJL134W, strain LCB3, stronger effect = lower value 1.03 | locus YJL154C, strain vps35, stronger effect = lower value 1.02 | locus YJL164C, strain tpk1, stronger effect = lower value 0.999 | locus YJL166W, strain qcr8, stronger effect = lower value 0.955 | locus YJL168C, strain set2, stronger effect = lower value 1 | locus YJL187C, strain SWE1 (second series), stronger effect = lower value 1.02 | locus YJL187C, strain SWE1, stronger effect = lower value 1.02
